The results in this text go back to ChEMBL document CHEMBL1961873, “Compounds: GSK PKIS; Assays: Nanosyn kinase panel” (2012).
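Also: reported value is the mean percent inhibition of PKA.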

The target of this assay is cAMP-dependent protein kinase catalytic subunit alpha (Homo sapiens) (UniProt P17612). The conditions noted are these: at 0.1 µM.
As for `CCCNc1cccc(-n2ncc3c(N/N=C/c4ccncc4)ncnc32)c1`, the inhibition amounted to 1.59%.

Compound `O=C(O[C@H]1CN[C@H](C#Cc2cc3ncnc(Nc4ccc(OCc5cccc(F)c5)c(Cl)c4)c3s2)C1)N1CCOCC1` showed an inhibition of 2.39%.

In turn, `Cc1cc(O)cc(C)c1/C=C/c1cncc(C(=O)OC(C)(C)C)c1` came in with an inhibition of 1.82%.

`O=C(O[C@H]1CN[C@H](C#Cc2cc3ncnc(Nc4ccc5c(cnn5Cc5ccccc5)c4)c3s2)C1)N1CCOCC1` returned an inhibition of 0.31%.

Consider `Cc1ccc(-c2cc3c(NC(=O)C4CC4)ncnc3o2)cc1`, for which the inhibition was 1.76%.

Consider `COc1cc(Nc2ncc(-c3ccccc3)o2)cc(OC)c1`, for which the inhibition was determined as 1.51%.

`CCOc1ccc2c(-c3ccnc(Nc4cc(OC)cc(C(F)(F)F)c4)n3)cnn2n1` displayed an inhibition of 0.6%.

As for `COC(=O)Nc1nc2ccc(Oc3ccc(NC(=O)Nc4cc(C(F)(F)F)ccc4F)cc3)cc2s1`, the inhibition was 1.2%.

The compound `COC(=O)Nc1nc2cc(Oc3ccc(NC(=O)Nc4ccccc4)cc3)ccc2[nH]1` returned an inhibition of 2.49%.

Turning to `CCn1c(-c2nonc2N)nc2cncc(C(=O)NCCNC)c21`, the inhibition was 42.5%.

Compound `COc1ccc(Nc2ncc(-c3ccccc3)o2)cc1OC` displayed an inhibition of 0.2%.

In the case of `N#Cc1ccc2c(-c3ccnc(NC4CC4)n3)c(-c3ccc(F)cc3)nn2c1`, the inhibition came out at 1.59%.

For `Fc1cccc(COc2ccc(Nc3ncncc3C#Cc3ccccc3)cc2Cl)c1`, the inhibition is 2.03%.

Consider `CNC(=O)c1ncccc1Nc1nc(Nc2cc3c(cc2OC)CCCN3C(=O)CN(C)C)nc2[nH]ccc12`, for which the inhibition was found to be 1.72%.

Compound `NS(=O)(=O)c1cccc(N/C=C2\C(=O)Nc3ccccc32)c1` returned an inhibition of 2.79%.

Regarding `CS(=O)(=O)CCNCc1ccc(-c2ccc3ncnc(Nc4ccc(OCc5ccccc5)cc4)c3c2)o1`, the inhibition came to 2.17%.

What is called inhibition is the relative decrease from the control value, in per cent. A low value points to little suppression.
